Consider 39 compounds from PubChem BioAssay.

Values without a mark were called inactive. The rule behind the calls is not given here.

In the experiment the target is Pantothenate synthetase (Mycobacterium tuberculosis (strain ATCC 25618 / H37Rv)) (UniProt P9WIL5). The experiment can be described thus: Coupled enzyme confirmation of inhibitors against recombinant Mtb PanC (AID 375).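 Note: 0% = full reaction with vehicle and 100% = no enzyme background.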 As to conditions: coupled enzyme assay; at 10 µM, hits give high values.
Chain of Pantothenate synthetase (Mycobacterium tuberculosis (strain ATCC 25618 / H37Rv)) (P9WIL5 whole entry, looked up): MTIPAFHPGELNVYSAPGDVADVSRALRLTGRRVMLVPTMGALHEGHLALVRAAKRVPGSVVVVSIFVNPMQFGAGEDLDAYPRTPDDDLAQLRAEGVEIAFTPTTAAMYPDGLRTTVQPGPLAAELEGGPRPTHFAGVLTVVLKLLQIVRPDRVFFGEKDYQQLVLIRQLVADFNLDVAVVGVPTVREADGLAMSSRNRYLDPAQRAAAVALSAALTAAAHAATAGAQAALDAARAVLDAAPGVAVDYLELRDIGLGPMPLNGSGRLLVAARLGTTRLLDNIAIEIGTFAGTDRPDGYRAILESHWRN
One may read the inhibition as the percentage by which the read-out fell short of the control. Turning to `O=C(COC(=O)c1cc(S(=O)(=O)N2CCOCC2)cs1)c1ccccc1`, the inhibition is 0%.

With `COc1cc(CN2CCN(C(=O)CC(C)C)CC2)cc(OC)c1O`, the inhibition is 0%. On to `CS(=O)(=O)Nc1ccc([N+](=O)[O-])cc1Oc1ccccc1`, for which the inhibition was 0%. In the case of `Cc1ccc(OC(=O)CCc2c(C)nc3ncnn3c2C)cc1`, the inhibition was 0%. The figure for `O=P(O)(O)C(O)C(F)(F)C(F)(F)C(F)(F)C(F)F` (centres undefined) is 0%; for `CNC(=O)c1ccc(N(Cc2ccccc2C)S(C)(=O)=O)cc1` it is 7%. As to `COc1ccc(-n2nc(C(=O)NCC(=O)NCC3CCCO3)c3ccccc3c2=O)cc1` (centres undefined), the inhibition is 0%. The figure for `COCCN(Cc1cc2cccc(C)c2[nH]c1=O)C(=O)c1ccccc1` is 0%; for `CCOC(=O)c1c(C)oc2ccc(OCC(=O)N(CC)CC)cc12` it is 4%; for `COCCCNC(=O)c1c(N)n(-c2cccc(S(N)(=O)=O)c2)c2nc3ccccc3nc12` it is 2%. For the compound `CCCCOc1ccc(N(CC(=O)NC2CCCC2)C(=O)CCC(=O)Nc2ccccn2)cc1`, the inhibition was 0%.

On to `Cn1c(=O)[nH]c(=O)c2c1nc(N1CCc3ccccc3C1)n2CCSc1nc2ccccc2s1`, for which the inhibition was 4%.

In the case of `CCOC(=O)N1CCN(c2c(NCCCOC(C)C)c(=O)c2=O)CC1`, the inhibition is 4%. The figure for `CCN(CC)c1nc2nonc2nc1N(CC)CC` is 0%; for `COc1ccc(CCN(C)CCCC(C#N)(c2cc(OC)c(OC)c(OC)c2)C(C)C)cc1OC` (centres undefined) it is 0%. Consider `Cn1c(=O)c2c(nc(SCC(=O)O)n2Cc2cccc(C(F)(F)F)c2)n(C)c1=O`, for which the inhibition was 8%. Under `O=C(NCCc1ccccc1)C1CCN(S(=O)(=O)N2CCC3(CC2)OCCO3)CC1` stands 4%. Under `O=C(/C=C/N1CCOCC1)c1ccc(-c2ccccc2)cc1` stands 4%; under `CC1Cc2ccccc2N1C(=O)COC(=O)Cn1nnc(-c2ccccc2)n1` (centres undefined), 13%; under `COc1ccc(-c2noc(CN(C(=O)C(C)(C)C)C(C)C)n2)cc1`, 0%. Under `Cc1c(Cl)cccc1NC(=O)CCN1CCCCC1` stands 0%. With `Cc1ccc(Br)cc1S(=O)(=O)N1CCN(c2ccccc2)CC1`, the inhibition was 0%.

Consider `CCn1c(Cc2ccccc2)nnc1SCC(=O)Nc1cc(C)on1`, for which the inhibition was 0%. On to `COc1ccc(C2CC(=O)C3=C(C2)Nc2ccccc2N(C(=O)C2CC2)C3c2cccnc2)cc1OC` (centres undefined), for which the inhibition was 8%. Under `CC1CN(C(=O)c2scc3c2OCCO3)CC(C)O1` (centres undefined) stands 2%; under `COc1cc(OC)cc(C(=O)N2CCN(C(=O)c3ccc(OC)c(OC)c3)CC2)c1`, 1%; under `CS(=O)(=O)N1CCc2cc(S(=O)(=O)Nc3ccc4oc5c(c4c3)CCCC5)ccc21`, 3%.

Regarding `C/C(N)=C(/C#N)C(=O)COC(=O)CCSc1ccccc1`, the inhibition was 0%. In the case of `COc1ccccc1-c1cc(C(=O)Nc2cc(C)nn2-c2ccccc2)no1`, the inhibition is 6%. On to `Cc1cc2nc3c(nc2cc1C)C1(C(=O)O)CCC3(C)C1(C)C` (centres undefined), for which the inhibition is 0%. The figure for `O=C(NC1CCCC1)C1CC1c1ccccc1` (centres undefined) is 0%. In the case of `CCOC(=O)C1=C(C)Nc2nc(SCC(=O)OC)nn2C1c1cc(F)cc(F)c1` (centres undefined), the inhibition was 3%. Turning to `COCCSc1ccccc1C(=O)Nc1nncs1`, the inhibition was 0%. Turning to `Cc1c(Cl)cnc(NC(=O)COC(=O)C(NC(=O)c2ccco2)C(C)C)c1Cl` (centres undefined), the inhibition is 8%.

On to `CCCOc1ccc2ccccc2c1/C=N/n1cnnc1`, for which the inhibition is 5%. `CS(=O)(=O)N1CCCC(C(=O)NCCCN2CCC(Cc3ccccc3)CC2)C1` (centres undefined): the inhibition was 0%. The figure for `NC(=O)c1cccc(S(=O)(=O)N2CCCCC2)c1` is 0%. The figure for `O=C1CCC(=O)N1OCCCCOc1ccccc1` is 2%. `COc1cccc(OC)c1OCCCSc1nc(C)cc(=O)[nH]1`: the inhibition is 0%.
